In PubChem BioAssay AID2551 (National Center for Advancing Translational Sciences (NCATS), 2010):
Values joined by “and” are separate entries in the source; they are usually repeats but may differ in a detail not shown here. Equal values may be shown once. Out of some 310,000 compounds screened, about 17,000 (5.5%) were called active. Roughly 11% stayed inconclusive and do not appear here. Calls follow the shape of the dose curve; as a rule, active = well fitted inhibition curve with a large enough effect; inconclusive = small, poorly fitted or top-dose-only effect, or effect the other way; inactive = no such curve, though single readings can be large or run the other way. The list comes from a sample in which actives are over-represented; it also holds similar structures and randomly drawn compounds. Some compounds were tested as several samples or in several runs, with calls that do not always agree.

Biological target: Nuclear receptor ROR-gamma (Mus musculus) (UniProt P51450)
Assay: qHTS for inhibitors of ROR gamma transcriptional activity; also: nearly all actives have a fitted effect of over 60% in size
Settings: Drosophila S2 Gal4-RORgamma UAS-luciferase reporter, 20 h; series mostly up to 53.6 µM; activity change, negative = inhibition: at the top concentration
In short: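 Read-out: Photinus luciferase luminescence; inhibitors lower reporter signal. Insect Schneider cells with Gal4-ROR gamma fusion under metallothionein promoter, UAS reporter; 700 uM final copper sulfate induction, 20 hr, ambient temperature.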
% is scaled to controls: 0 for no effect and ±100 for the full control effect; potency is read from the fitted curve at half-maximal effect.

Sequence of Nuclear receptor ROR-gamma (Mus musculus) (P51450 whole entry, looked up): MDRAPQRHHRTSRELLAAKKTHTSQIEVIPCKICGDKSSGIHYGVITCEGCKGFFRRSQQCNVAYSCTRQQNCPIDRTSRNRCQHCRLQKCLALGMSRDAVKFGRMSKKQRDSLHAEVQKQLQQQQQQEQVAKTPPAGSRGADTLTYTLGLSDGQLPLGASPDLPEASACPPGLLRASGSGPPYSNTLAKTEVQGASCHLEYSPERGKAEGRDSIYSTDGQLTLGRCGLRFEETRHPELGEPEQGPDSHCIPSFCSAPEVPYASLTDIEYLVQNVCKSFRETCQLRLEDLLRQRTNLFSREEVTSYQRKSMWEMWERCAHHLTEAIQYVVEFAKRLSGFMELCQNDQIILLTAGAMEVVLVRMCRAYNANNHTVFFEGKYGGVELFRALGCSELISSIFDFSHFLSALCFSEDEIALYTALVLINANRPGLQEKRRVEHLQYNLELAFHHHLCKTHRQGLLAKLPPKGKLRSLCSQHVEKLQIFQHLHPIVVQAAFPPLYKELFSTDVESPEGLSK

Row | Structure (SMILES) | activity change, negative = inhibition | Potency
1 | NC(=O)CSc1c[nH]c2ccccc12 | -36.6% (inactive) | –
2 | COc1ccc(S(=O)(=O)NC(C)C(=O)NCc2ccncc2)cc1Cl (configuration not stated) | 3.71% (inactive) | –
3 | O=C(Nc1c2c(nn1-c1ccccc1)CS(=O)(=O)C2)C1CCCC1 | -9.49% (inactive) | –
4 | Cc1cccc(C(=O)Nc2ccccc2C(=O)NCc2cccnc2)c1 | -0.355% (inactive) | –
5 | Cc1cccc(NC(=O)Cc2ccc(Br)cc2)n1 | 37.9% (inactive) | –
6 | O=C(Cc1nc2ccccc2[nH]c1=O)c1ccc(Cl)cc1 | 32.2% (inactive) | –
7 | O=C(CN1C(=O)/C(=C\c2ccccc2F)SC1=S)Nc1nc2ccccc2s1 | – | 11.2 µM (active)
8 | CCC(C)NC(=O)CCCc1ccccc1 (configuration not stated) | 16.6% (inactive) | –
9 | CCOC(=O)c1c(NC(=S)Nc2ccccc2)sc2c1CCN(C)C2 | -15.4% (inactive) | –
10 | COc1ccc(N(CC(=O)Nc2cccc3ccccc23)S(C)(=O)=O)c(OC)c1 | 9.57% (inactive) | –
11 | Cc1nnc(SCC(=O)N/N=C/c2cn(-c3ccccc3)nc2-c2ccc(F)cc2)n1-c1ccccc1 | -1.76% (inactive) | –
12 | NS(=O)(=O)c1cccc(NC(=O)CSc2nc3ccccc3n2-c2ccccc2)c1 | -0.215% (inactive) | –
13 | O=c1[nH]c(NCCO)nnc1Cc1ccc(Cl)cc1 | -12.4% (inactive) | –
14 | CN1CCN(S(=O)(=O)c2ccc(NC(=S)NC(=O)C3CC3)cc2)CC1 | -18.3% (inactive) | –
15 | COCCN(CCOC)S(=O)(=O)c1ccc(/C(O)=C(\C#N)c2nc3ccccc3[nH]2)cc1 | – | 12.6 µM (active)
16 | COC(=O)c1cc(CNC(=O)CC(C)c2ccccc2)ccc1OC (configuration not stated) | 10.8% (inactive) | –
17 | CS(=O)(=O)Nc1cccc(C2=NN(C(=O)c3cccc(F)c3)C(c3cccs3)C2)c1 (configuration not stated) | 15.3% (inactive) | –
18 | Cn1c(CCN2CCCC2)nc2cc(NS(=O)(=O)c3ccccc3)ccc21 | -26.1% (inactive) | –
19 | CC(=O)Nc1ccc(OCC(=O)NCc2ccc(C)cc2)cc1 | 12.2% (inactive) | –
20 | O=C(N/N=C/c1cccc(Br)c1)c1ccc(N2CCCC2=O)cc1 | -8.7% (inactive) | –
21 | S=c1[nH]nc(/C=C/c2ccccc2)o1 | – | 12.6 µM (active)
22 | Cc1nn(-c2ccccc2)c(Cl)c1/C=C/C(=O)c1ccc(O)cc1 | 33.8% (inactive) | –
23 | CCOc1ccccc1Oc1cn[nH]c1-c1ccc(OC)cc1O | – | 8.91 µM (active)
24 | Cn1c(=O)c(-c2ccccc2)nc2cnc(N3CCNCC3)nc21 | -20.6% (inactive) | –
25 | O=C(Nc1ccc2nccnc2c1)c1ccco1 | 43% (inactive) | –
26 | CCNC(=S)N(CCc1c(C)[nH]c2ccc(C)cc12)Cc1ccco1 | – | 11.2 µM (active)

Row | Structure (SMILES) | activity change, negative = inhibition | Potency
27 | O=C(Cn1cnc2ccccc21)N/N=C/c1ccco1 | – | 12.6 µM (active)
28 | O=C(Cn1cnc2ccccc21)Nc1ccccc1-c1ccccc1 | 20.3% (inactive) | –
29 | COc1c(O)cc2oc(-c3ccc(O)c(O)c3)cc(=O)c2c1O | – | inactive and 12.6 µM (active)
30 | CC(=O)N/N=C/c1cc2c(cc1[N+](=O)[O-])OCO2 | -16.9% (inactive) | –
31 | C#CC(C)(C)NC(=O)c1cnc(-c2ccccc2)nc1-c1ccccc1 | -14.4% (inactive) | –
32 | COc1ccc(C(=O)NC(=S)N2CCCCC2c2cccnc2)cc1OC (configuration not stated) | – | 0.891 µM (active)
33 | C=CCn1c(COc2cccc3cccnc23)nnc1SCC(=O)OC | 4.22% (inactive) | –
34 | CCOc1ccccc1N=C1NC(=O)CS1 | -3.07% (inactive) | –
35 | O=S(=O)(ON(c1ccccc1)S(=O)(=O)c1ccccc1)c1ccccc1 | 26.8% (inactive) | –
36 | O=C(/C=C/c1ccc(F)cc1)NC(=S)NNC(=O)c1cccnc1 | – | 11.2 µM (active)
37 | CCOC(=O)CNC(=O)CSc1ncccc1-c1nc2ccccc2[nH]1 | 43.9% (inactive) | –
38 | Cc1ccc(N2CCN(c3ccc([N+](=O)[O-])cn3)CC2)c(C)c1 | -2.68% (inactive) | –
39 | COc1ccc(CCNC(=O)Cc2ccc(C)cc2)cc1OC | -20.3% (inactive) | –
40 | COc1ccc(C(CNC(=O)c2cc3c(s2)CCCC3)N2CCOCC2)cc1 (configuration not stated) | -19.1% (inactive) | –
41 | COC(=O)C1CCCCN1C(=O)c1ccc(OC2CCN(C(C)=O)CC2)c(OC)c1 (configuration not stated) | 0% (inactive) | –
42 | O=C(CCOc1ccccc1)NCc1ccccc1 | 5.22% [at 0.365 µM] (inactive) | –
43 | O=C(c1cn(-c2ccccc2)nc1-c1cc2ccccc2oc1=O)N1CCOCC1 | -6.26% (inactive) | –
44 | OC(c1nc2ccc(F)cc2[nH]1)C(O)c1nc2ccc(F)cc2[nH]1 (configuration not stated) | -2.57% (inactive) | –
45 | CCCn1c(C2CCCN2c2nc(-c3ccc(C)cc3)cs2)nc2cc(Cl)c(N3CCCCC3)cc21 (configuration not stated) | – | 10 µM (active)
46 | CC1COc2ccccc2N1C(=O)c1ccc(F)cc1 (configuration not stated) | 24% (inactive) | –
47 | CCCOc1ccc(Cc2c(O)nc(N)[nH]c2=O)cc1C | 1.22% (inactive) | –
48 | COCCNC(=O)c1ccc(Cn2c(SCC(=O)NCC3CCCO3)nc3ccc(Br)cc3c2=O)cc1 (configuration not stated) | 5.53% (inactive) | –
49 | Cc1cc(N/N=C\c2ccc(Br)cc2)nc(-n2nc(C)cc2C)n1 | – | 0.1 µM (active)
50 | COc1cc2[nH]c(=O)n(Cc3ccc(C(=O)NC4CCN(Cc5ccccc5)CC4)cc3)c(=O)c2cc1OC | 6.06% (inactive) | –
51 | CN(C)c1ccc(/C=C2\NC(=S)N(Cc3ccccc3)C2=O)cc1 | – | 5.01 µM (active)
52 | O=C(Nc1ccc2oc(-c3ccccc3F)nc2c1)c1ccco1 | -3.51% (inactive) | –
